KDM5B inh: KDM5B demethylase inhibition; Q9UGL1; KDM5B demethylase, FDH-coupled NADH fluorescence (FDH is formaldehyde dehydrogenase); Potency, µM (top dose mostly 57.7 µM), actives largely listed as inhibitors; actives 2.6% (n = 220,000); active = well fitted inhibition curve with a large enough effect; also: 0% is about no effect; nearly all actives have a fitted effect of over 70% in size
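Compound dilutions met 200 nM (final) KDM5BΔAP for 10 min at room temperature before substrate addition. The substrate mix held 12.5 µM H3K4me3 with cofactors 25 µM α-ketoglutarate and 50 µM Fe²⁺. NADH signal gain over 30 min defined activity.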
An asterisk follows results filed as active; i = inactive. Many of the other results were omitted from the sample, so hits are more common in it than they were. Potency is read from the fitted curve at half-maximal effect.

SMILES | KDM5B inh
CC(C)(C(=O)O)c1cnc(N2CCC(O)(CO)CC2)nc1N1CCOCC1 | i
O=S(=O)(Nc1nc2ccccc2nc1N1CCCCCC1)c1ccccc1 | i
OCC1CN(c2ncccn2)CC12CCN(Cc1ccc3cc[nH]c3c1)CC2 (centres undefined) | 28.2µM*
CN(C)C(=O)c1nc(-c2cccc(C(F)(F)F)c2)c2cnccn12 | 7.94µM*
Cc1noc(-c2ccn3c(CNC(=O)c4ccc(C)c(F)c4)nnc3c2)n1 | 3.55µM*
Ic1cccc(-c2nc(-c3ccccc3)no2)c1 | i
COc1ccc(-c2ccc3nc(-c4ccccc4)oc3c2)c(OC)c1OC | i
CCOC(=O)C1=C(C)NC(=O)CC1c1ccccc1F (centres undefined) | i
CCn1nc(C)cc1C(=O)N1CCCC(N(C)CCc2ccc(OC)c(OC)c2)C1 (centres undefined) | i
COc1ccc2nc([C@H]3CCN(C(=O)COCC(=O)O)C3)[nH]c2c1 | i
COc1cc(/C=C(/C#N)c2ccccn2)cc(Cl)c1OC(F)F | i
COc1ccc(C)cc1NC(=O)C1CC(=O)N(c2n[nH]c3ccccc23)C1 (centres undefined) | i
O=C(N[C@H]1CO[C@H]2[C@@H]1OC[C@@H]2Nc1nccc(-c2ccc(-c3ccccc3)cc2)n1)c1ccc2c(c1)OCO2 | i
COC(=O)c1ccc2c(c1)nc1n2[C@@H](CNCc2ccc(F)c(F)c2)COC1 | i
COc1ccc(-c2ccnc(-c3nnc(C)n3Cc3ccccc3)c2)cc1OC | 35.5µM*
O=C(NCCC1=CCCCC1)C1CC(=O)N(c2n[nH]c3ccccc23)C1 (centres undefined) | 25.1µM*
CC(C)(CNC(=O)c1cccc2ccccc12)CNC(=O)c1cccc2ccccc12 | i
CCOc1nccn2c(-c3ccc(CN4CCNC(=O)C4)cc3)cnc12 | 35.5µM*
Cc1ccc(C2=NC3(CCN(C(=O)c4cc(F)ccc4Cl)CC3)ON2)cc1 | i
CCc1ccc(CN(Cc2ccco2)C(=O)c2ccccc2)cc1 | i
COc1ccc(-c2cc(NC(=O)c3cccc(S(=O)(=O)NCC4CCCO4)c3)ccc2OC)cc1 (centres undefined) | i
Cc1ccc(S(=O)(=O)NCCc2cccc3cccnc23)cc1 | i
CN(c1ccccc1)c1ccc2nnc(-c3cc(C(=O)N4CCCCC4)ccn3)n2n1 | i
Cc1cc(CSc2ncccc2C(=O)Nc2ccnn2Cc2cccnc2)no1 | i
O=c1[nH]c2sc3c(c2c2nc(-c4ccncc4)nn12)CCCC3 | i
SMILES | KDM5B inh
CNc1ncncc1-c1nc(-c2ccccc2)no1 | 28.2µM*
O=C(NCc1cccnc1)[C@@H]1C[C@@H](O)CN1C1CCN(C(=O)c2ccccc2F)CC1 | i
CNc1nc2c(c(C(=O)N3CCCC3)n1)CN(S(=O)(=O)C1CC1)CC2 | i
Cc1cc2occ(CC(=O)Nc3ccc(Cl)cc3F)c2cc1C | i
CCc1ccc(OCC(=O)OCC(=O)c2cc3ccccc3o2)cc1 | i
C[C@@H]1C(=O)O[C@H]2[C@H]1CC[C@@]1(C)Cc3sc(NC(=O)c4ccc(F)c(Cl)c4)nc3[C@@H](C)[C@H]21 | 28.2µM*
N[C@H]1CCC[C@@H](C(=O)NCc2nc(-c3cccc(F)c3)c(-c3ccccn3)[nH]2)C1 | i
O=C(Cc1c[nH]c2ncc(-c3cccnc3)cc12)NCc1cccc(F)c1 | i
Cc1cc(C[C@@H]2COC[C@@H]2NC(=O)c2cc(C)oc2-c2ccccc2)on1 | 28.2µM*
N#Cc1ccccc1CNc1cccc(Cl)c1F | i
O=C(NC1CC1)C(NCc1cccc(Cl)c1)c1ccc(F)cc1 (centres undefined) | i
Cc1ccc(C)c(NC(=O)CN2CCN(Cc3ccco3)CC2)c1 | i
Cc1csc(NC(=O)c2nc3c(o2)CCN(Cc2ccccc2F)CC3)n1 | i
CCCCN(C)C(=O)c1ccc(S(=O)(=O)NCc2ccco2)cc1 | i
COc1ccc(CN2C[C@H]3CN(C(=O)CC(C)(C)C)CCN3C2=O)cc1 | i
Cc1cccc(OCCC(=O)NC(C)c2ccc(F)cc2)c1 (centres undefined) | i
COc1ccc2[nH]c3c(c2c1)CCNC31CCN(C(=O)C2CCOCC2)CC1 | 22.4µM*
CCS(=O)(=O)Nc1ccc(C(=O)N2CCN(C(C)=O)CC(O)C2)cc1 (centres undefined) | i
CNc1c(NC(=O)c2ccccc2Cl)c(=O)oc2ccccc12 | i
Cc1ccc(C(=O)CCN2CCC(c3ccccc3)C2)cc1 (centres undefined) | i
O=C(Nc1ccccc1)N1CCCC(CN2CCOCC2)CC1 (centres undefined) | i
Clc1ccccc1N/N=C/c1cccc(/C=N/Nc2ccccc2Cl)c1 | i
CS(=O)(=O)c1ccc(-c2cnc([C@@H]3COCCN3Cc3ccncc3)[nH]2)cc1 | i
Cc1ccccc1OCC(=O)NCc1nnc2c(-c3nc(C4CC4)no3)cccn12 | i
Cc1nc(SCc2noc(-c3ccccc3O)n2)n(C2CC2)c1C | i
SMILES | KDM5B inh
CN(C)CC1(O)CCC2(CCN(C(=O)c3nccc4ccccc34)CC2)CC1 | i
CN(C)C[C@@H]1CN(C)C[C@H]1NC(=O)c1cc(F)ccc1F | i
NC(=O)CN1CCC(C(=O)NCc2cn3cccnc3n2)CC1 | 28.2µM*
Cc1cc(NC(=O)c2cc3n(n2)CC(c2ccc4c(c2)OCO4)OC3)ccc1F (centres undefined) | 28.2µM*
CN1CCOC(CNC(=O)Cc2cccc(F)c2)C1 (centres undefined) | i
CSc1ncc(C(=O)NCc2ccc(F)cc2)c(-c2ccccc2)n1 | i
CCOC(=O)c1oc2cc(OC(=O)c3ccc(OC)cc3)ccc2c(=O)c1-c1ccccc1OC | i
CCN1CCN(CCOc2ccc3c(=O)c(-c4ccc(Cl)cc4)coc3c2)CC1 | i
O=C(NCc1ccccc1)c1ccc2ccccc2n1 | i
Cc1cn2nnc(C(=O)NCCc3ccccc3)c2c(=O)[nH]1 | i
O=C(NCc1cc(F)ccc1F)c1cccnc1N1CC2CC(C1)[C@H]1CCCC(=O)N1C2 (some centres undefined) | 31.6µM*
Cc1ccsc1-c1[nH]nc2ncc(-c3cccnc3)nc12 | i
COc1cccc2cc(-c3nc(-c4cccs4)no3)c(=O)oc12 | i
CCC(C(=O)Nc1ccc(N(C)C)cc1)n1cnc2ccccc2c1=O (centres undefined) | i
Cc1cc(C)c(NC(=O)COC(=O)c2ccccc2)c(Cl)c1 | i
Cc1ccccc1-c1cc(C(=O)NCCC(c2ccccc2)c2ccccc2)c2ccccc2n1 | i
CC(C)CCNC(=O)NC(=O)CSc1nc2ccccc2c(=O)n1C1CC1 | i
COC(=O)c1cccc(N2C(=O)C(=O)/C(=C(/O)c3ccccc3)C2c2ccc(NC(C)=O)cc2)c1 (centres undefined) | i
CC(C)(C)c1ccc(C(=O)Nc2ccc(F)c(F)c2F)cc1 | i
O=c1cc(CSc2nnnn2-c2ccccc2)[nH]n1-c1ccc(Cl)cc1 | i
COC(=O)[C@@H]1Cc2nc[nH]c2CN1C(=O)c1ccc(-c2ccccc2)cc1 | i
O=C(c1ccno1)N1C[C@@H]2OCC(=O)N(Cc3ccccc3)[C@@H]2C1 | i
COc1ccc2[nH]cc(C(C(=O)O)N3CCN(Cc4cccnc4)CC3)c2c1 (centres undefined) | i
Cc1noc(-c2cccs2)c1C(=O)NC(C)c1ccccc1 (centres undefined) | 25.1µM*
COc1ccc(C(=O)N[C@@H]2CCC[C@@H]2C(=O)NCc2cccc(C)c2)cc1 | i
CC1(COc2cccnc2)COc2ccc(C(=O)Nc3cccc(Cl)c3)cc2N1 (centres undefined) | 14.1µM*

Assay outcomes as filed in PubChem BioAssay.
